Among the data in ChEMBL document CHEMBL3988442, “University of Dundee, Small-Polar-MMV Screening Library” (2021) are Percent Effect values, retold here.

The structures appear in SMILES notation.

In assay [1] the target is T1, Aspartate--tRNA(Asp/Asn) ligase (Mycobacterium tuberculosis (strain ATCC 25618 / H37Rv)) (UniProt P9WFW3). Note: in the data most compounds retested in dose-response had high values.
T1 sequence (whole entry): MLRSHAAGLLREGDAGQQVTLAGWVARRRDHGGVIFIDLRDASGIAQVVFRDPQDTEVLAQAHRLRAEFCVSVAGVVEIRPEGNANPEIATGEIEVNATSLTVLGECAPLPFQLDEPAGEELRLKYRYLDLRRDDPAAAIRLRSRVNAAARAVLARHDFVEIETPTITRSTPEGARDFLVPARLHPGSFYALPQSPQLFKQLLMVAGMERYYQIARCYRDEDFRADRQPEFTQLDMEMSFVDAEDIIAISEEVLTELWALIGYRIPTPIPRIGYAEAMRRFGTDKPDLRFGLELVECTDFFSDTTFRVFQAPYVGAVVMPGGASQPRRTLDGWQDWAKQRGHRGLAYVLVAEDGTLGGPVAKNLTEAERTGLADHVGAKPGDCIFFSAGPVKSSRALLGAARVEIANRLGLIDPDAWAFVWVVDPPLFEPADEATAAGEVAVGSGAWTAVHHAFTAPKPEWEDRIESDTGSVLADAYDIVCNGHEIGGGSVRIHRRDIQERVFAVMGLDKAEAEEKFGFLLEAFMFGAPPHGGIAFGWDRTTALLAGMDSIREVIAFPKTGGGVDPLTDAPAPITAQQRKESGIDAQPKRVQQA
The assay is described as follows: Assay for Asp RNA synthetase-1 from Mycobacterium tuberculosis. On the set-up: scale not given: direction of the effect not stated beside the values. It counts as functional. The following applies: 30 µM.

Assay [2] deals with Shiga toxin 2 (Escherichia coli O157:H7) (UniProt P09385+P09386). The assay is described as follows: E. coli 0.157:H7 Shiga Toxin SOP - stx2 screening assay. The format is functional. On the set-up: scale not given: direction of the effect not stated beside the values. Conditions: 30 µM.

Turning to `Cc1cn2c(n1)CCC(NC(=O)c1cnc(C)nc1C(C)C)C2` (configuration not stated), the Percent Effect in assay [1] was determined as 2.91%; in assay [2], 20.9%.

For `Cc1ccsc1C(=O)N1CC(C(=O)NCC2CC2)C2(CCOCC2)C1` (configuration not stated), the Percent Effect in assay [1] was 8.9%; in assay [2], -7.68%.

As to `CCCNC(=O)c1sccc1N(C)S(=O)(=O)c1ccc(Cl)cc1`, the Percent Effect is 12.9% in assay [1] and -24.4% in assay [2].

For `CC(NC(=O)NCCCn1cccn1)c1ccc2c(c1)NC(=O)CO2` (configuration not stated), the Percent Effect in assay [1] is -5.91%; in assay [2], -20.8%.

As for `COc1ccccc1OC1(C(=O)O)CCN(c2nccnc2C)CC1`, the Percent Effect in assay [1] is 1.09%; in assay [2], -3.46%.

As to `CC(c1nc(C2CC2)no1)N1CCN(Cc2ccsc2)CC1` (configuration not stated), the Percent Effect in assay [1] was -4.63%; in assay [2], -11.4%.

Turning to `CCc1ccc(NS(=O)(=O)CC2=NC(=O)n3cccc3C2=O)cc1`, the Percent Effect in assay [1] is 0.755%; in assay [2], -77.4%.

As to `CC(=O)N1CC(=O)N(c2ccccc2)CC12CCN(CC1CC1)C2` (configuration not stated), the Percent Effect in assay [1] was 13.8%; in assay [2], -1.67%.

As to `Cc1cnn(CCNCC(O)COc2ccc(Cl)cc2)c1` (configuration not stated), the Percent Effect is -2.57% in assay [1] and -37.4% in assay [2].

On to `CCC(NC(=O)C1CCN(S(=O)(=O)N(C)C)CC1)c1ccc(C)c(C)c1` (configuration not stated), for which the Percent Effect in assay [1] is 4.22%; in assay [2] it was -32.8%.

In the case of `Cc1ccc(C(=O)Nc2cc(C(C)C)n[nH]2)cn1`, the Percent Effect in assay [1] came to 2.73%; in assay [2], 1.39%.

With `CC(C)(C)C(=O)Cn1nc(-c2ccccc2F)ccc1=O`, the figures for the Percent Effect in assay [1] and in assay [2] were -2.79% and -9.41%, respectively.

For `Cn1ccc(C(=O)N2CCN(c3cc(C#N)ccn3)CC2)cc1=O`, the Percent Effect in assay [1] was 3.75%; in assay [2], 1.09%.

With `CC(=O)N1CC(=O)N(c2cnn(C)c2)CC12CCN(Cc1ccsc1)C2` (configuration not stated), the results for the Percent Effect in assay [1] and in assay [2] were 4.83% and -25.5%, respectively.

Take `O=C(c1ccno1)N1CCC2(CC1)C(=O)N(CC1CC1)c1ccccc12`: the Percent Effect is -0.569% in assay [1] and -1.25% in assay [2].

With `Cc1ccc(C(=O)N2CCC3(CC2)CC(c2ccccc2)C(=O)N3)cn1` (configuration not stated), the Percent Effect is 7.75% in assay [1] and -10.4% in assay [2].

Turning to `Cc1ccsc1CN(C)Cc1nc2c(cnn2C)c(=O)[nH]1`, the Percent Effect is -2.46% in assay [1] and -6.66% in assay [2].

As for `CC(NC(=O)N1CCCN(Cc2cccs2)CC1)c1cccnc1` (configuration not stated), the results for the Percent Effect in assay [1] and in assay [2] were -7.21% and 15.3%, respectively.

As for `Cc1ccc(CCC(=O)N2CCCC(n3cncn3)C2)c(C)c1` (configuration not stated), the Percent Effect is -4.98% in assay [1] and 10.1% in assay [2].

In the case of `Cc1noc(C2CCN(C(=O)CCc3nccs3)CC2)n1`, the Percent Effect in assay [1] was -2.48%; in assay [2], -79.2%.

Regarding `O=C(NCc1cncc2c1CCN(Cc1cccc(F)c1)C2)C1CC1`, the Percent Effect in assay [1] was 1.78%; in assay [2], -32.2%.

On to `COc1ccccc1CNC(=O)N1CCCC(NS(C)(=O)=O)C1` (configuration not stated), for which the Percent Effect in assay [1] is 1.76%; in assay [2] it was 23.8%.

Regarding `c1ccc(-c2noc(CN3CCOC(Cn4cccn4)C3)n2)nc1` (configuration not stated), the Percent Effect was -2.01% in assay [1] and 11.3% in assay [2].

Take `O=C(NCc1ccccn1)N(Cc1ccc(F)cc1F)C1CC1`: the Percent Effect was -1.6% in assay [1] and 10.3% in assay [2].

Turning to `Cc1ccc(CC(=O)NCCCNS(C)(=O)=O)cc1`, the Percent Effect in assay [1] was 2.46%; in assay [2], -16.3%.

As to `Cn1cc(CC(=O)N2CCC(Nc3cccnn3)CC2)c2ccccc21`, the Percent Effect in assay [1] was 2.29%; in assay [2], -25.9%.

Turning to `Cn1ncc2c(=O)[nH]c(CN(Cc3ccco3)C3CCCC3)nc21`, the Percent Effect is -7.5% in assay [1] and -31.6% in assay [2].

As to `Cn1cnc2c1CCN(CCCc1ccccc1)C2`, the Percent Effect in assay [1] was 1.13%; in assay [2], 1.04%.

As for `CCCc1n[nH]c(C2CN(CCCS(C)(=O)=O)CCO2)n1` (configuration not stated), the Percent Effect was -3.39% in assay [1] and -21.5% in assay [2].

Regarding `CC(C)c1cc(NC(=O)c2ccc(C(=O)NC(C)(C)C)cc2)[nH]n1`, the values for the Percent Effect in assay [1] and in assay [2] were -0.941% and -39.3%, respectively.

For `COc1cc(C(=O)Nc2c(C)noc2C)ccc1C`, the Percent Effect in assay [1] was -3.4%; in assay [2], -5.89%.

Regarding `CCOc1ncccc1C(=O)N1CCCCC1c1nccs1` (configuration not stated), the Percent Effect in assay [1] was -1.77%; in assay [2] it was 2.91%.

Take `CSc1ccc(NS(=O)(=O)c2cnn(C)c2)cn1`: the Percent Effect is 1.57% in assay [1] and -7.54% in assay [2].

`Cn1ncc2c(NCCOc3ccc(F)cc3)nc(C3CCCC3)nc21`: the Percent Effect in assay [1] was 2.47%; in assay [2], -46.7%.

On to `Cc1ccc(-c2cc(CN3CCOC(Cn4cncn4)C3)on2)cc1` (configuration not stated), for which the Percent Effect in assay [1] was 1.83%; in assay [2], -14%.

Turning to `CCc1noc(C)c1C(=O)N1CCCC1Cn1nc(C)cc1C` (configuration not stated), the Percent Effect is 0.674% in assay [1] and 27.6% in assay [2].

Turning to `Clc1snnc1CN1CCOC(CNc2cccnn2)C1` (configuration not stated), the Percent Effect in assay [1] was -1.85%; in assay [2], -5.91%.

As to `O=C(c1ccnnc1)N1C[C@@H](OCC2CCCC2)[C@H]2OCCC[C@H]21`, the Percent Effect in assay [1] was 7.95%; in assay [2], -3.97%.

For `CC(=O)N1CCCCC1c1cc(CO)[nH]n1` (configuration not stated), the Percent Effect in assay [1] is -3.86%; in assay [2], 7.89%.

As to `O=C(c1ncccn1)N1C[C@H]2CCC[C@@]2(COCc2ccncc2)C1`, the Percent Effect is -2.08% in assay [1] and -24.5% in assay [2].

In the case of `O=C(Nc1cc(F)ccc1OCC1CCCO1)c1ccc(O)nc1` (configuration not stated), the results for the Percent Effect in assay [1] and in assay [2] were 5.1% and 33.8%, respectively.

As to `CN(Cc1nccn1CC(F)(F)F)C(=O)c1ccc(F)cc1F`, the results for the Percent Effect in assay [1] and in assay [2] were 1.98% and 9.03%, respectively.

With `O=C(c1cnco1)N1CCCC(Cc2nccs2)C1` (configuration not stated), the Percent Effect is 1.57% in assay [1] and -2.47% in assay [2].

Regarding `NCC(c1ccccc1)N1CCc2sccc2C1` (configuration not stated), the Percent Effect was -4.25% in assay [1] and -7.32% in assay [2].

With `Cc1cc(C(=O)N2CC[C@H](OCC3CC3)[C@@H]2Cc2cccnc2)no1`, the Percent Effect stood at 1.17% in assay [1] and 1.88% in assay [2].

`FC(F)(F)c1cccc(C2(CNCc3ccncc3)CCOCC2)c1`: the Percent Effect was 2.66% in assay [1] and -27.1% in assay [2].

Consider `COCc1nc(C(=O)NS(=O)(=O)c2cc(F)ccc2F)cs1`, for which the results for the Percent Effect in assay [1] and in assay [2] were -0.5% and -51.5%, respectively.

As for `Cc1ccc(S(=O)(=O)N2CCOc3ccccc32)cc1C(=O)O`, the Percent Effect was -1.83% in assay [1] and -32.8% in assay [2].

With `CCc1nccn1C1CCCN(C(=O)c2ccc(C(=O)NC)nc2)C1` (configuration not stated), the Percent Effect came to 2.25% in assay [1] and 2.77% in assay [2].

For the compound `CCc1nc(CN2CCCN(c3nccs3)CC2)no1`, the Percent Effect in assay [1] was 2%; in assay [2], -3.78%.

On to `O=C(CN1CCc2cncnc2C1)NCCOc1ccccc1`, for which the values for the Percent Effect in assay [1] and in assay [2] were 0.955% and 21.9%, respectively.

`O=C(CCc1cscn1)N1CCCC(n2ccnc2)C1` (configuration not stated): the results for the Percent Effect in assay [1] and in assay [2] were -3.19% and -12.2%, respectively.

For `CS(=O)(=O)N1CCC(NC(=O)COc2ccc(Cl)c(Cl)c2)CC1`, the Percent Effect in assay [1] is 1.23%; in assay [2] it was -20.3%.

In the case of `Cc1cc(C2CCCN(CCCNS(C)(=O)=O)C2)n[nH]1` (configuration not stated), the Percent Effect in assay [1] is -3.97%; in assay [2], 8.81%.

As for `CC(C)c1nc(CCNC(=O)NCc2ccnc(N(C)C)c2)cs1`, the values for the Percent Effect in assay [1] and in assay [2] were -0.713% and -13.1%, respectively.

For `Cc1ccc(NC(=O)C2CSCN2C(=O)c2cnn(C)c2)c(C)c1` (configuration not stated), the Percent Effect is 0.456% in assay [1] and -0.207% in assay [2].
